SRC3 inh: SRC3 coactivator transcriptional activity inhibitors, primary screen, cell-based, luminescence. 360,000 tested, 0.17% active. AID 588352, 2011. inhibition, % at 3.6 µM. HEK293 GAL4-SRC3 luciferase reporter. Nuclear receptor coactivator 3 (Homo sapiens), Q9Y6Q9;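 active means inhibition above a per-campaign cutoff, the mean of all compounds plus 3 SD, cut at about 60% in these data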;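 further: 0% = DMSO-treated cells and 100% = gossypol-treated cells at 36 µM; higher means less SRC3-driven luciferase light from the GAL4 reporter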
Shn3 inh set2: reduction of Shn3 3'UTR firefly luciferase signal, primary screen, Schnurri-3 inhibitor project, cell-based, Clone20 osteoblasts, set 2 | Clone20 osteoblast Shn3 3'UTR firefly luciferase, 24 h | inhibition, % at 12.5 µM | 360,000 tested, 0.52% active;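 active means mean inhibition of at least 75% with every replicate also reaching 75%; inconclusive means mean inhibition at least 75% but some replicate below; inactive means mean inhibition below 75%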;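 further: 0% = median of neutral control wells and 100% = pilot-screen positive control compound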
LRH-1 inv ag: LRH-1 (NR5A2) inverse agonists, primary screen, cell-based, luminescence, HEK293T, StAR-luciferase reporter; Nuclear receptor subfamily 5 group A member 2 (Homo sapiens), O00482; LRH-1 transfected, 24 h; inhibition, % at 3.6 µM; 360,000 tested, 0.13% active; AID 602396, 2012;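 active means inhibition above the mean inhibition of all tested compounds plus 3 SD, cut at about 73% in these data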;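 further: 0% = DMSO wells and 100% = reporter-only cells lacking LRH-1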
NCOA2 inhibitor: inhibition of GAL4-SRC2 driven luciferase reporter, primary screen, SRC2 inhibitor project, cell-based, luminescence. Nuclear receptor coactivator 2 (Homo sapiens), Q15596. HEK293 GAL4-SRC2 luciferase reporter. inhibition, % at 9 µM. 370,000 tested, 0.17% active;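 active means inhibition above the mean inhibition of all tested compounds plus 3 SD, set per campaign, cut at about 52% in these data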;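 further: 0% = DMSO treated cells and 100% = cells given Gossypol at 36 µM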
NCOA1 inh: SRC1 coactivator transcriptional activity inhibitors, primary screen, cell-based, luminescence | Nuclear receptor coactivator 1 (Homo sapiens), Q15788 | HEK293 GAL4-SRC1 luciferase reporter | inhibition, % at 3.6 µM | 360,000 tested, 0.12% active | AID 588354, 2011;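 active means inhibition above the campaign mean plus 3 SD, with each screening campaign given its own cutoff, cut at about 60% in these data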;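 further: 0% = DMSO treated cells and 100% = gossypol at 36 µM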
EBV LMP1 NFkB: EBV LMP1-driven NF-kappaB luciferase reporter inhibitors, primary screen, cell-based, luminescence, single point; LMP1-induced NF-kappaB luciferase reporter cells; inhibition, % at 12.5 µM; 350,000 tested, 0.69% active; AID 504558, 2011; in the data active means inhibition above about 41%; inconclusive means no clear call, values can overlap the other calls;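 further: 0% = neutral control wells and 100% = reference inhibitor control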
An asterisk follows results filed as active. Only some compounds are listed: those with a hit (about 1.2% of all), similar ones and a draw of the others.

N#Cc1ccc(OC[C@@H](O)CN2CCC(C(O)(c3ccccc3)c3ccccc3)CC2)cc1F was read as NCOA2 inhibitor 22.
`OCCN(CCO)CC(O)COc1ccc(C23CC4CC(CC(C4)C2)C3)cc1` (stereo unspecified) gave SRC3 inh 55, Shn3 inh set2 31, LRH-1 inv ag 40, NCOA2 inhibitor 73*, NCOA1 inh 42 and EBV LMP1 NFkB 42*.
Screening CCC(C)n1c(-c2cccc(S(=O)(=O)N3CCOCC3)c2)n[nH]c1=S (stereo unspecified) returned SRC3 inh 5, Shn3 inh set2 -2, LRH-1 inv ag -18, NCOA2 inhibitor 2, NCOA1 inh 0 and EBV LMP1 NFkB -6.
`CCOC(=O)CCSc1nc(C(C)(C)C)cc(C(F)(F)F)c1C#N` gave SRC3 inh 17, Shn3 inh set2 18, LRH-1 inv ag 1, NCOA2 inhibitor 70*, NCOA1 inh 11 and EBV LMP1 NFkB 1.
For CC(C)(C)OC(=O)N1CCC[C@@H]1C(=O)N1CCC[C@H]1C(=O)NCc1ccccc1 the results were NCOA2 inhibitor -17.
`NNC(=O)c1cc(-c2cccs2)nc2ccccc12` gave SRC3 inh -9, Shn3 inh set2 -1, LRH-1 inv ag 8, NCOA2 inhibitor 5, NCOA1 inh 4 and EBV LMP1 NFkB 2.
Screening CC(=NNC(=S)Nc1ccc(C)cc1)c1ccccn1 returned SRC3 inh 68*, Shn3 inh set2 72, LRH-1 inv ag 72, NCOA2 inhibitor 21, NCOA1 inh 70* and EBV LMP1 NFkB 62*.
Screening Cc1cc(CN2CCOCC2)c(O)c(C2(C)CCCCC2)c1 returned SRC3 inh 4, Shn3 inh set2 87*, LRH-1 inv ag -4, NCOA2 inhibitor -3, NCOA1 inh -5 and EBV LMP1 NFkB -13.
Screening COc1cccc(-c2nc3n(n2)C(c2cccs2)C(C(=O)Nc2cccnc2)=C(C)N3)c1 (stereo unspecified) returned SRC3 inh 23, Shn3 inh set2 -2, LRH-1 inv ag -11, NCOA2 inhibitor -13, NCOA1 inh -19 and EBV LMP1 NFkB 50*.
`CCCCNC(=O)C1CCCN1C(=O)Nc1ccc(Cl)cc1` (stereo unspecified) gave NCOA2 inhibitor 0.
`Cc1cc(C(=O)CN2C(=O)NC(C)(c3ccccc3)C2=O)c(C)n1CC1CCCO1` (stereo unspecified) gave SRC3 inh 0, Shn3 inh set2 -5, LRH-1 inv ag 1, NCOA1 inh 1 and EBV LMP1 NFkB -7.
For COc1ccc(C(=O)Oc2c(CN3CCOCC3)cc(Cl)c3cccnc23)cc1 the results were SRC3 inh 10, Shn3 inh set2 19, LRH-1 inv ag -5, NCOA2 inhibitor -34, NCOA1 inh 6 and EBV LMP1 NFkB 4.
Screening Cc1cc(C)c(C(=O)/C=C/c2cccc3ccccc23)c(=O)[nH]1 returned SRC3 inh 78*, Shn3 inh set2 55, LRH-1 inv ag 55, NCOA2 inhibitor 66*, NCOA1 inh 56 and EBV LMP1 NFkB 58*.
For CCC(CO)Nc1cccc2c1S(=O)(=O)N(Cc1cn(Cc3ccc(F)cc3)nn1)Cc1ccccc1O2 (stereo unspecified) the results were NCOA2 inhibitor 9.
`O=C(c1cc(S(=O)(=O)NCc2ccco2)ccc1Br)N1CCOCC1` gave SRC3 inh 3, Shn3 inh set2 -6, LRH-1 inv ag -22, NCOA2 inhibitor 24, NCOA1 inh -10 and EBV LMP1 NFkB 71*.
Screening CN1C(=O)C[C@@](C#N)(C(=O)NCC(F)(F)F)[C@H]1c1ccccc1 returned NCOA2 inhibitor 1.
Cc1cc(C)c2sc(NNC(=O)c3ccc(S(=O)(=O)N4CCc5ccccc5C4)cc3)nc2c1 was read as SRC3 inh 81*, Shn3 inh set2 96*, LRH-1 inv ag 70, NCOA2 inhibitor 38, NCOA1 inh 70* and EBV LMP1 NFkB 49*.
Screening CN(C)CCN(Cc1ccc(Cl)cc1)c1ccccn1 returned SRC3 inh 2, Shn3 inh set2 24, LRH-1 inv ag 29, NCOA2 inhibitor 3, NCOA1 inh 14 and EBV LMP1 NFkB 52*.
Screening COc1ccc(S[C@]2(C(=O)N3CCOCC3)CC(=O)N(c3ccc(Cl)cc3)[C@@H]2c2ccc(OC)cc2)cc1 returned NCOA2 inhibitor 6.
Screening COc1cc(/C=N/NC(=Nc2ccc(C)cc2)c2nc3ccccc3s2)ccc1O returned SRC3 inh 85*, Shn3 inh set2 52, LRH-1 inv ag -14, NCOA2 inhibitor 25, NCOA1 inh 84* and EBV LMP1 NFkB 18.
CCCCCCCCN1CN2Cc3ccccc3C2CS1(=O)=O (stereo unspecified) was read as NCOA2 inhibitor 8.
For COc1ccc(/C=N/NC(=O)COc2ccccc2-c2ccccc2)cc1 the results were SRC3 inh -35, Shn3 inh set2 -28, LRH-1 inv ag -16, NCOA2 inhibitor 13, NCOA1 inh -38 and EBV LMP1 NFkB 74*.
O=C(O)C1CCCCC1C(=O)Nc1ccc2c(c1)OCCO2 (stereo unspecified) was read as SRC3 inh 49, Shn3 inh set2 -22, LRH-1 inv ag 63, NCOA2 inhibitor 55*, NCOA1 inh 43 and EBV LMP1 NFkB -3.
`N#Cc1c(Nc2ccccc2)sc(C(=O)c2ccc(F)cc2)c1N` gave SRC3 inh 8, Shn3 inh set2 22, LRH-1 inv ag 28, NCOA2 inhibitor 6, NCOA1 inh 7 and EBV LMP1 NFkB 43*.
O=C(NCCc1c[nH]c2ccccc12)OCc1cn(-c2ccc(F)cc2F)nn1 was read as NCOA2 inhibitor -2.
`Cn1nc(-c2ccc(N3CCOCC3)c(NS(=O)(=O)c3ccccc3)c2)c2ccccc2c1=O` gave SRC3 inh 14, Shn3 inh set2 -6, LRH-1 inv ag -1, NCOA2 inhibitor 0, NCOA1 inh 5 and EBV LMP1 NFkB 61*.
O=C1CC(=O)OC(c2ccc([N+](=O)[O-])cc2)O1 was read as SRC3 inh 78*, Shn3 inh set2 98*, LRH-1 inv ag 9, NCOA1 inh -17 and EBV LMP1 NFkB 26.
CCC(=O)N(C)/C=C1\Sc2ccccc2C1=O was read as SRC3 inh -36, Shn3 inh set2 -17, LRH-1 inv ag -18, NCOA2 inhibitor -32, NCOA1 inh -29 and EBV LMP1 NFkB 76*.
